According to the supplement of paper PMC12669032:
A number with no mark means an inactive call.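 Rule for the calls: active = AUC reduced over 20% with Padj below 0.05 in at least 2 of 3 replicates; inactive = otherwise.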

How the values were obtained:
Assay in all cases: growth AUC relative to DMSO control (median of replicates) (fraction); higher = more growth (less inhibition), active = hit call of the paper
Conditions in all cases: 20 µM; 24 h
Akkermansia muciniphila = tested on: Akkermansia muciniphila
Summary of the method: (§1)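 For each compound at 20 µM (1% DMSO), gut bacterial monocultures seeded at OD600 0.05 grew anaerobically in mGAM at 37 °C in round-bottom 96-well plates. Hourly OD600 readings over 24 h gave growth curves whose minimum OD was set to 0. Area under these curves was normalised to the plate median of solvent-only wells, or to row and column medians on the industrial chemical plate. Values are medians of three biological replicates grown on separate days.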

Bacteroides caccae = tested on: Bacteroides caccae
Summary of the method: as §1

Bacteroides clarus = tested on: Bacteroides clarus
Summary of the method: as §1

Bacteroides dorei = tested on: Bacteroides dorei
Summary of the method: as §1

Bacteroides stercoris = tested on: Bacteroides stercoris
Summary of the method: as §1

[1] = tested on: Bacteroides thetaiotaomicron
Summary of the method: as §1

Bacteroides uniformis = tested on: Bacteroides uniformis
Summary of the method: as §1

[2] = tested on: Bifidobacterium longum subsp. longum
Summary of the method: as §1

Clostridium difficile = tested on: Clostridium difficile
Summary of the method: as §1

Collinsella aerofaciens = tested on: Collinsella aerofaciens
Summary of the method: as §1

Coprococcus comes = tested on: Coprococcus comes
Summary of the method: as §1

Escherichia coli ED1a = tested on: Escherichia coli ED1a
Summary of the method: as §1

Escherichia coli IAI1 = tested on: Escherichia coli IAI1
Summary of the method: as §1

Eubacterium rectale = tested on: Eubacterium rectale
Summary of the method: as §1

[3] = tested on: Fusobacterium nucleatum subsp. animalis
Summary of the method: as §1

Lactobacillus gasseri = tested on: Lactobacillus gasseri
Summary of the method: as §1

Lactobacillus paracasei = tested on: Lactobacillus paracasei
Summary of the method: as §1

Odoribacter splanchnicus = tested on: Odoribacter splanchnicus
Summary of the method: as §1

[4] = tested on: Parabacteroides distasonis
Summary of the method: as §1

Parabacteroides merdae = tested on: Parabacteroides merdae
Summary of the method: as §1

Row | SMILES | growth AUC (Akkermansia muciniphila) | growth AUC (Bacteroides caccae) | growth AUC (Bacteroides clarus) | growth AUC (Bacteroides dorei) | growth AUC (Bacteroides stercoris) | growth AUC [1] | growth AUC (Bacteroides uniformis) | growth AUC [2] | growth AUC (Clostridium difficile) | growth AUC (Collinsella aerofaciens) | growth AUC (Coprococcus comes) | growth AUC (Escherichia coli ED1a) | growth AUC (Escherichia coli IAI1) | growth AUC (Eubacterium rectale) | growth AUC [3] | growth AUC (Lactobacillus gasseri) | growth AUC (Lactobacillus paracasei) | growth AUC (Odoribacter splanchnicus) | growth AUC [4] | growth AUC (Parabacteroides merdae)
1 | O=[N+]([O-])C(Br)(CO)CO | 0.966 | 0.987 | 1.01 | 1.03 | 1.01 | 0.962 | 0.976 | 0.991 | 0.996 | 1.01 | 0.925 | 1 | 0.987 | 0.949 | 1 | 0.958 | 0.999 | 1 | 1.03 | 0.998
2 | CNC(=O)ON=C(CS(C)=O)C(C)(C)C (stereo not given) | 1.08 | 1.02 | 0.997 | 1.01 | 0.97 | 1.02 | 1.01 | 0.955 | 1.02 | 1 | 1 | 1.02 | 0.998 | 1.14 | 1.01 | 1.06 | 0.999 | 1.02 | 1.03 | 1.01
3 | CCCCN(CCCC)SN(C)C(=O)Oc1cccc2c1OC(C)(C)C2 | 1.03 | 1.02 | 0.975 | 0.981 | 0.913 | 1.04 | 1.03 | 0.972 | 1.02 | 1.01 | 1.09 | 0.972 | 1.01 | 1.22 | 1.02 | 0.884 | 0.981 | 1 | 0.895 | 0.951
4 | COS(=O)(=O)[O-].Cn1c(-c2ccccc2)cc(-c2ccccc2)[n+]1C | 0.936 | 0.994 | 0.966 | 0.976 | 0.979 | 0.938 | 1.01 | 0.925 | 1.04 | 0.989 | 1 | 0.98 | 0.974 | 1 | 0.985 | 0.964 | 0.981 | 1.01 | 0.985 | 0.974
5 | CSc1nc(NC(C)C)nc(NC(C)C)n1 | 0.876 | 1.02 | 0.976 | 1.01 | 0.95 | 0.949 | 0.983 | 1.08 | 1.02 | 1.04 | 0.999 | 1.01 | 0.976 | 0.917 | 0.922 | 1.12 | 0.944 | 0.981 | 1.02 | 0.991
6 | CCC(C)n1c(=O)[nH]c(C)c(Br)c1=O (stereo not given) | 1.12 | 0.833 | 0.99 | 0.952 | 1.13 | 0.911 | 0.775 (active) | 1.02 | 0.945 | 0.96 | 1.02 | 0.979 | 0.94 | 1.07 | 1.01 | 0.869 | 1.03 | 0.461 | 0.926 | 0.891
7 | CCOC(=O)CC(SP(=S)(OC)OC)C(=O)OCC (stereo not given) | 1.13 | 0.953 | 1 | 0.881 | 0.982 | 0.977 | 0.965 | 1.09 | 0.845 | 0.955 | 0.984 | 0.975 | 1.02 | 1.07 | 0.977 | 0.917 | 1.13 | 1.07 | 0.959 | 1.01
8 | OC[C@@H](O)[C@H]1O[C@@H]2O[C@H](C(Cl)(Cl)Cl)O[C@@H]2[C@H]1O (mixture of isomers) | 0.979 | 1.02 | 0.978 | 1.04 | 0.952 | 1.01 | 1.04 | 0.969 | 1.03 | 0.975 | 0.988 | 0.99 | 0.986 | 1.05 | 0.83 | 1.03 | 0.943 | 1.06 | 0.903 | 0.999
